The record followed here is PubChem BioAssay (NCATS).

Records with an inconclusive call do not appear. Where a call stands in place of a potency, no number is given. The source made the active and inactive calls. Calls come from the whole dose curve; as a rule, active = well fitted inhibition curve with a large enough effect; inconclusive = small, poorly fitted or top-dose-only effect; inactive = no such curve, though single readings can be large or run the other way.

This experiment in a line: Primary qHTS for small molecule stabilizers of the endoplasmic reticulum resident proteome: Secreted ER Calcium Modulated Protein (SERCaMP) assay (AID 1508630). The settings on record: SH-SY5Y GLuc-SERCaMP (Gaussia luciferase released on ER calcium loss) secretion, thapsigargin, luminescence; series mostly up to 38.4 µM. An excerpt:
Assay Provider: Brandon K. Harvey Ph.D.
National Institute on Drug Abuse, National Institutes of Health, Baltimore, MD
Endoplasmic reticulum (ER) dysregulation is associated with human pathologies including neurodegenerative, cardiovascular, muscular, and diabetic conditions. Maintenance of ER calcium is critical for functions of the ER and its depletion can lead to loss of ER resident proteins, in a process termed exodosis. Therapeutic compounds capable of attenuating the redistribution of ER proteins under pathological conditions may slow or stop disease progression. To identify such compounds, we performed a quantitative high-throughput screen (qHTS) using the SERCaMP assay, which monitors secretion of ER resident proteins triggered by calcium depletion.
SERCaMP was initially developed as a reporter of ER calcium homeostasis using a Gaussia luciferase with a modified signal peptide and carboxy-terminus (GLuc-SERCaMP), modifications that confer secretion of the reporter in response to ER calcium depletion (Henderson et al., 2014). The assay was used to screen 9,501 compounds, including a collection of drugs approved by the FDA (US), EMA (EU), NHI (Japan), and HC (Canada) regulatory agencies (Huang et al., 2011). Since the SERCaMP reporter reflects the exodosis phenomenon (Trychta et al., 2018a), compounds identified in the screen have the potential to prevent exodosis by different mechanisms such as stabilizing ER calcium or augmenting ERS retrieval.
1. Henderson, M.J., Wires, E.S., Trychta, K.A., Richie, C.T., and Harvey, B.K. (2014). SERCaMP: a carboxy-terminal protein modification that enables monitoring of ER calcium homeostasis. Mol Biol Cell 25, 2828-2839.
2. Huang, R., Southall, N., Wang, Y., Yasgar, A., Shinn, P., Jadhav, A., Nguyen, D.T., and Austin, C.P. (2011). The NCGC pharmaceutical collection: a comprehensive resource of clinically approved drugs enabling repurposing and chemical genomics. Sci Transl Med 3, 80ps16.
3. Trychta, K.A., Back, S., Henderson, M.J., and Harvey, B.K. (2018a). KDEL Receptors Are Differentially Regulated to Maintain the ER Proteome under Calcium Deficiency. Cell Rep 25, 1829-1840 e1826.
SEQUENCE No. (1, 2, 3, etc.); […] (e.g., Cells, Incubation, Reagent, etc.); VALUE and DESCRIPTION.
1; Reagent; 5 uL; 1000 SH-SY5Y cells per wells
3; Compound; 23 nL; Control inhibitor / compound library
5; Reagent; 100 nM; Thapsigargin
7; Reagent; 1 uL; 0.5x coelenterazine
8; Detection; Luminescence; ViewLux imaging system
NOTES (numbers refer to sequence above)
1; SH-SY5Y human neuroblastoma cells stably expressing GLuc-SERCaMP (SH-SY5Y-GLuc-ASARTDL) cells were seeded in 1,536 well white tissue culture treated plates (Corning, Cat# 7464) in DMEM-high glucose-sodium pyruvate (ThermoFisher Scientific, Cat #10569) supplemented with 10% bovine growth serum (Hyclone), 10 U/ml penicillin (Gibco), 10 ug/ml streptomycin (Gibco), and 20 mM HEPES.
2; Assay plates were incubated for 5 hour at 37C in a humidified incubator containing 5% CO2.
3; qHTS libraries (23 nl, final concentrations of 1.53 uM, 7.67 uM, 38.3 uM) or controls (neutral control: DMSO, positive control: dantrolene) were added using a Kalypsis pin-tool Robotic System equipped with 1536 pinheads.
4; Cells were then incubated for 16 hours at 37C, 5% CO2.
5; Thapsigargin was added at 100 nM to deplete ER calcium stores.
6; Cells were incubated for 4 hour (37 °C, 5% CO2)
7; Gaussia luciferase in the medium was measured by adding 1 ul of 0.5x coelenterazine (final concentration 0.07x) prepared in Gaussia Luciferase Glow Assay Buffer (Pierce), without addition of the Cell Lysis Buffer Reagent.
8; Luminescence was measured using a ViewLux […] CCD imaging system (Perkin Elmer) equipped with clear filters. […] The same controls were also used for the calculation of the Z' factor, a measure of assay quality control, as previously described (Zhang et al., 1999). […]
On the technique in general: qHTS replaces the single test concentration by a dilution series.
`NC(N)=N[C@@H](CCC(=O)O)C(=O)O`: the Potency entry was “inactive”.
Regarding `COc1cccc(OC)c1OCCNCC1CSc2ccccc2O1` (stereo not given), the Potency entry is “inactive”.
The entry for `NOCC(=O)O` is “inactive”.
The entry for `CC(=O)NNC(=O)N1Cc2ccccc2Oc2ccc(Cl)cc21` is “inactive”.
The entry for `COc1ccc(-c2ccc(N)[n+](CCCC(=O)O)n2)cc1` is “inactive”; for `Cn1c(=O)c2[nH]c(C3CCCC3)nc2n(C)c1=O` it is “inactive”.
As for `NC1(C(=O)O)CCCCC1`, the Potency result was “inactive”.
Consider `NCCC1CCCC(CCN)N1` (stereo not given), for which the Potency result is “inactive”.
Consider `CC(C)C[C@H](NC(=O)C1OC1C(=O)O)C(=O)NCCCCN=C(N)N` (stereo not given in full), for which the Potency result was “inactive”.
The same measure for `CC(=O)N[C@@H](Cc1c[nH]c2ccccc12)C(=O)OCc1cc(C(F)(F)F)cc(C(F)(F)F)c1`: “inactive”; for `CC1CNCCN1S(=O)(=O)c1cccc2cnccc12` (stereo not given): “inactive”.
Take `c1ccc2c(c1)CC(N1CCN(c3cccc4c3OCCO4)CC1)C2`: the Potency result was “inactive”.
Turning to `O=C(O)C1CCNCC1`, the Potency result was “inactive”.
For the molecule `NC1CONC1=O` (stereo not given), the Potency result is “inactive”.
The same measure for `O=c1ccc2c(OCCCCc3ccccc3)c3ccoc3cc2o1`: “inactive”.
The entry for `Oc1ccc(Cn2cc[nH]c2=S)cc1` is “inactive”.
For `OCC1NCC(O)C(O)C1O` (stereo not given), the Potency entry is “inactive”.
The entry for `CCCCOc1cc(CC2CNC(=O)N2)ccc1OC` (stereo not given) is “inactive”; for `O=C(O)C1CCCNC1` (stereo not given) it is “inactive”.
Turning to `CC(C)Cn1c(=O)n(C)c(=O)c2[nH]cnc21`, the Potency entry is “inactive”.
The same measure for `[Li+]`: “inactive”; for `CCC1(O)CC2CN(CCc3c([nH]c4ccccc34)[C@@](C(=O)OC)(c3cc4c(cc3OC)N(C)C3[C@]45CCN4CC=C[C@@](CC)([C@@H](OC(C)=O)[C@]3(O)C(=O)OC)[C@H]45)C2)C1` (stereo not given in full): “inactive”.
`O=C1Nc2ccc(I)cc2/C1=C/c1cc(Br)c(O)c(Br)c1`: the Potency entry is “inactive”.
The entry for `C[C@@]1(C2CCCC2)Cc2cc(OCC(=O)O)c(Cl)c(Cl)c2C1=O` is “inactive”.
The same measure for `N[C@@H](Cc1ccc(F)cc1)C(=O)O`: “inactive”.
In the case of `N#CC(=C(\N)Sc1ccccc1N)/C(C#N)=C(/N)Sc1ccccc1N`, the Potency result is “inactive”.
The entry for `O=c1[nH]c2ccccc2c2ccccc12` is “inactive”; for `N[C@H](C(=O)O)[C@H]1C[C@@H]1C(=O)O` it is “inactive”; for `NC(N)=NC(N)=Nc1ccccc1` it is “inactive”.
Consider `CC1=C(/C=C/C(C)=C/C=C/C(C)=C\C(=O)O)C(C)(C)CCC1`, for which the Potency entry was “inactive”.
The same measure for `OC[C@H]1NC[C@@H](O)[C@@H]1O`: “inactive”; for `C[N+](C)(C)CC=O`: “inactive”.
As for `CC(C)(CO)Cc1cc(C(C)(C)C)c(O)c(C(C)(C)C)c1`, the Potency result was “inactive”.
The entry for `CC#CCOC(=O)c1c(C)nc2sc3c(c2c1N)CCC(O)C3` (stereo not given) is “inactive”.
For the molecule `CCN(CC)CCCCCCCCOC(=O)c1cc(OC)c(OC)c(OC)c1`, the Potency entry is “inactive”.
The same measure for `Cn1ccnc1`: “inactive”.
The same measure for `CCCn1c(=O)c2[nH]c(C3CCCC3)nc2n(CCC)c1=O`: “inactive”; for `CCCCC[C@H](CC(=O)NO)C(=O)N[C@H](C(=O)N1CCC[C@H]1CO)C(C)C`: “inactive”.
The entry for `O=C(O)/C=C/c1ccc(O)c(O)c1` is “inactive”; for `COc1ccccc1N1CCN(CCCNc2c(C)c(=O)n(C)c(=O)n2C)CC1` it is “inactive”.
